# Data published in PubChem BioAssay (Tox21).
# Records with an inconclusive call do not appear. A call without a number means that no potency is given here. The source made the active and inactive calls. The call rests on the fitted dose curve; in most records, active means well fitted curve in the direction sought with a large enough effect in the repeat runs; inconclusive means weak or mixed curves; inactive means no such curve, though single readings can be large; an effect the other way counts as inactive or inconclusive.
# Test: qHTS assay to identify small molecule agonists of the RXR signaling pathway - cell viability counter screen (AID 1159529); further: nearly all actives have a fitted effect of over 50% in size; further: potency means the concentration at half of the fitted maximal effect
# Settings: RXR-alpha-bla HEK293T viability, CellTiter-Glo, 16 h; series mostly up to 76.8 µM
# In short: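 Compounds dissolved in DMSO were pinned onto HEK 293T cells carrying a beta-lactamase reporter under RXR-alpha control and incubated 16 hr. Cytotoxicity was then quantified by CellTiter-Glo luminescence.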
row,Compound,Potency
1,C#CCOC(=O)[C@@H](C)Oc1ccc(Oc2ncc(Cl)cc2F)cc1,inactive
2,O=C(O)C(c1ccc(Cl)cc1)c1ccc(Cl)cc1,inactive
3,CCCCOC(=O)c1ccccc1C(=O)OCC(CC)CCCC (stereo not given),inactive
4,CC(=O)[C@@]1(O)CC[C@H]2[C@@H]3C[C@H](C)C4=CC(=O)CC[C@]4(C)[C@H]3CC[C@@]21C,inactive
5,CC(C)NCC(O)COc1ccc(CC(N)=O)cc1 (stereo not given),inactive
6,O=C(Nc1ccccc1)OCC(CN1CCCCC1)OC(=O)Nc1ccccc1 (stereo not given),inactive
7,CCCCCCCCCCCCC(=O)O,24.6 µM (active)
8,Cc1cc(O)ccc1N,34.9 µM (active)
9,c1ccc(CNCc2ccccc2)cc1,inactive
10,c1ccc(-c2nc[nH]c2-c2ccccc2)cc1,inactive
11,CC(=O)/C=C/C1C(C)=CCCC1(C)C (stereo not given),inactive
12,CCOc1nc2cccc(C(=O)O)c2n1Cc1ccc(-c2ccccc2-c2nn[nH]n2)cc1,inactive
13,O=C1CCCCCO1,inactive
14,CCN(CC)CCc1nc(-c2ccccc2)no1,inactive
15,O=C(O)/C=C/c1cnc[nH]1,inactive
16,O=C(O)c1cn(C2CC2)c2cc(Cl)c(F)cc2c1=O,inactive
17,CCOc1ccc2[nH]cc(C(=O)NCc3ccccc3)c(=O)c2n1,inactive
18,CC(C)=CCCC(C)CC=O (stereo not given),inactive
19,CNS(=O)(=O)Cc1ccc2[nH]cc(CCN(C)C)c2c1,inactive
20,OCCC1CCCCN1 (stereo not given),inactive
21,O=S1(=O)N=C(O)c2ccccc21,inactive
22,CC(=O)Nc1ccc(/C=N/NC(N)=S)cc1,inactive
23,CN(C)CCCNCCCN,48.8 µM (active)
24,CC(C)(C)c1ccc(S)cc1,inactive
25,CC(C)NCC(O)c1cc(O)cc(O)c1 (stereo not given),inactive
26,CCCCCCCCCC(=O)OCC,inactive
27,N#Cc1c(F)cccc1F,inactive
28,CC(C)(C)C1CCCCC1O (stereo not given),inactive
29,CCCCCCCCCCCCCCC1CO1 (stereo not given),inactive

# Test: qHTS assay to identify small molecule antagonists of the retinoid acid receptor (RAR) signaling pathway - cell viability counter screen (AID 1159551); further: nearly all actives have a fitted effect of over 35% in size
# Settings: C3RL4 cells viability, ATP luminescence (CellTiter-Glo), 6 h; series mostly up to 92.4 µM
# In short: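 Measured by luminescent ATP detection, viability reflects C3RL4 cells treated 6 h at 37 C with test chemicals in the presence of 1 uM (final) retinol.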
row,Compound,Potency
1,O=C(O)C(c1ccc(Cl)cc1)c1ccc(Cl)cc1,inactive
2,CC(=O)[C@@]1(O)CC[C@H]2[C@@H]3C[C@H](C)C4=CC(=O)CC[C@]4(C)[C@H]3CC[C@@]21C,inactive
3,CC(C)NCC(O)COc1ccc(CC(N)=O)cc1 (stereo not given),inactive
4,O=C(Nc1ccccc1)OCC(CN1CCCCC1)OC(=O)Nc1ccccc1 (stereo not given),inactive
5,CCCCCCCCCCCCC(=O)O,inactive
6,c1ccc(CNCc2ccccc2)cc1,inactive
7,c1ccc(-c2nc[nH]c2-c2ccccc2)cc1,inactive
8,CCCCOC(O)CC (stereo not given),inactive
9,CC(=O)/C=C/C1C(C)=CCCC1(C)C (stereo not given),inactive
10,CC[C@H](C)[C@@H](C(=O)O)n1sc2ccccc2c1=O,inactive
11,CCOc1nc2cccc(C(=O)O)c2n1Cc1ccc(-c2ccccc2-c2nn[nH]n2)cc1,inactive
12,COc1ccc([C@@H]2Sc3ccccc3N(CCN(C)C)C(=O)[C@@H]2OC(C)=O)cc1,inactive
13,CCN(CC)CCc1nc(-c2ccccc2)no1,inactive
14,O=C(O)/C=C/c1cnc[nH]1,inactive
15,O=C(O)c1cn(C2CC2)c2cc(Cl)c(F)cc2c1=O,inactive
16,C[C@@H](C1=C(CCN(C)C)Cc2ccccc21)c1ccccn1,inactive

row,Compound,Potency
1,CCOc1ccc2[nH]cc(C(=O)NCc3ccccc3)c(=O)c2n1,inactive
2,CC(C)=CCCC(C)CC=O (stereo not given),inactive
3,CNS(=O)(=O)Cc1ccc2[nH]cc(CCN(C)C)c2c1,inactive
4,CC(=O)Nc1ccc(/C=N/NC(N)=S)cc1,inactive
5,CC(C)(C)c1ccc(OCC2CO2)cc1 (stereo not given),inactive
6,CC(Cc1cccc(C(F)(F)F)c1)NCCOC(=O)c1ccccc1 (stereo not given),inactive
7,CN(C)CCCNCCCN,inactive
8,CC(C)(C)c1ccc(S)cc1,inactive
9,CC(C)NCC(O)c1cc(O)cc(O)c1 (stereo not given),inactive
10,CCCCCCCCCC(=O)OCC,inactive
11,N#Cc1c(F)cccc1F,inactive
12,CC(C)(C)C1CCCCC1O (stereo not given),inactive
13,CCCCCc1ccc(N)cc1,inactive
14,O=C=NC1CCC(CC2CCC(N=C=O)CC2)CC1 (stereo not given),inactive
15,CCCCCCCCCCCCCCC1CO1 (stereo not given),inactive

# Test: qHTS assay to identify small molecule antagonists of the retinoic acid receptor (RAR) signaling pathway (AID 1159552; further: nearly all actives have a fitted effect of over 50% in size)
# Settings: C3RL4 RARE luciferase reporter, retinol-stimulated, 6 h; series mostly up to 92.4 µM
# In short: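 Test chemicals and DMSO controls were pin-transferred onto C3RL4 cells a day after seeding; retinol (1 uM final) followed at once. Luminescent reporter output was quantified after 6 hr of co-incubation and 30 min with detection reagent.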
row,Compound,Potency
1,C#CCOC(=O)[C@@H](C)Oc1ccc(Oc2ncc(Cl)cc2F)cc1,inactive
2,O=C(O)C(c1ccc(Cl)cc1)c1ccc(Cl)cc1,inactive
3,O=C(Nc1ccccc1)OCC(CN1CCCCC1)OC(=O)Nc1ccccc1 (stereo not given),inactive
4,CCCCCCCCCCCCC(=O)O,inactive
5,CCOC(=O)C1=NN(c2ccccc2)C(=O)C1,inactive
6,Cc1cc(O)ccc1N,inactive
7,c1ccc(CNCc2ccccc2)cc1,inactive
8,CCCCOC(O)CC (stereo not given),inactive
9,CC(=O)/C=C/C1C(C)=CCCC1(C)C (stereo not given),inactive
10,CCOc1nc2cccc(C(=O)O)c2n1Cc1ccc(-c2ccccc2-c2nn[nH]n2)cc1,inactive
11,O=C1CCCCCO1,inactive
12,COc1ccc([C@@H]2Sc3ccccc3N(CCN(C)C)C(=O)[C@@H]2OC(C)=O)cc1,inactive
13,CCN(CC)CCc1nc(-c2ccccc2)no1,inactive
14,O=C(O)/C=C/c1cnc[nH]1,inactive
15,O=C(O)c1cn(C2CC2)c2cc(Cl)c(F)cc2c1=O,inactive
16,C[C@@H](C1=C(CCN(C)C)Cc2ccccc21)c1ccccn1,inactive
17,CCOc1ccc2[nH]cc(C(=O)NCc3ccccc3)c(=O)c2n1,inactive
18,OCCC1CCCCN1 (stereo not given),inactive
19,CC(=O)Nc1ccc(/C=N/NC(N)=S)cc1,inactive
20,CC(C)(C)c1ccc(OCC2CO2)cc1 (stereo not given),inactive
21,CC(Cc1cccc(C(F)(F)F)c1)NCCOC(=O)c1ccccc1 (stereo not given),inactive
22,Nc1ccc(C(=O)Nc2ccccc2N)cc1,inactive
23,CN(C)CCCNCCCN,inactive
24,CC(C)NCC(O)c1cc(O)cc(O)c1 (stereo not given),inactive
25,CCCCCCCCCC(=O)OCC,inactive
26,CCCCCCc1ccc(N)cc1,inactive
27,N#Cc1c(F)cccc1F,inactive
28,CC(C)(C)C1CCCCC1O (stereo not given),inactive
29,CCCCCc1ccc(N)cc1,inactive
30,CCCCCCCCCCCCCCC1CO1 (stereo not given),inactive
